About 83,000 compounds went through this panel and 20% of them were active in at least one assay; those are over-represented in the sample as a whole.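 Treatment: one concentration, 48 hours, 96-well format. Scoring: percent growth, with anything below 10 considered active.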 Active and inactive are the calls of the source.

The assay has as its system HT29 colon. Nature of the assay: NCI-60 one-dose screen, 48 h (100 = growth as untreated, 0 = no growth, -100 = all killed). To be noted: 10 µM unless noted.
For the molecule `COc1cc(/C=C/C(=O)c2cc(OC)c(OC)c(OC)c2)ccc1OCc1ccc(F)cc1`, the growth is 4.34% (active).
As for `CC(O)C(NC(=O)C1CCCN1C(=O)CNC(=O)C1CC(=O)NCC(=O)NC(Cc2c[nH]c3ccccc23)C(=O)NC(Cc2ccc(O)cc2)C(=O)NCC(=O)NC(CO)C(=O)NC(CCC(N)=O)C(=O)NC(Cc2c[nH]c3ccccc23)C(=O)N1)C(=O)NCC(=O)NC(CCC(N)=O)C(=O)NC(CCCNC(=N)N)C(=O)NC(CC(=O)O)C(=O)O` (stereo unspecified), the growth was 106% (inactive).
Turning to `COc1cc(/C=C/C(=O)c2cc(OC)c(OC)c(OC)c2)ccc1Oc1nc(NCCO)nc(N2CCOCC2)n1`, the growth was -21.5% (active).
Consider `COc1cc(N=Cc2sc(Nc3nccs3)nc2O)cc(OC)c1OC`, for which the growth was 109% (inactive).
With `C#Cc1nc(C2=C(C)C(OC(=O)CCC(=O)O)CC2)cs1` (stereo unspecified), the growth is 125% (inactive).
Under `O=C(N/N=C/c1ccc(Br)s1)c1[nH]c2ccc(Br)cc2c1-c1ccccc1` stands 5.61% (active); under `COc1cc(/C=C/C(=O)c2ccc(Cl)cc2)ccc1Oc1nc(NCCO)nc(N2CCOCC2)n1`, 111% (inactive).
Next, `O=C(N/N=C/c1ccco1)c1[nH]c2ccc(Br)cc2c1-c1ccccc1`: -25.3% (active); `COC(=O)C(C)NS(=O)(=O)/N=C1\NC(=O)NC1=C(Cl)Cl` (stereo unspecified): 115% (inactive).
In the case of `COc1cc(/C=C/C(=O)c2ccc(F)cc2)ccc1Oc1nc(NCCO)nc(N2CCOCC2)n1`, the growth was 53.5% (inactive).
On to `O=C(CN1CCOCC1)NNc1ncnc2ccccc12`, for which the growth was 92% (inactive).

Values taken from PubChem BioAssay (NCI).
